Assay results published in the supplement of paper PMC12645437, “Orthogonal IMiD-Degron Pairs Induce Selective Protein Degradation in Cells” (ACS Chemical Biology, 2025).
Whole data set: some 8,300 sequences, median “log2 fold change of degron read counts, EGFP-low vs EGFP+ sorted cells (limma voom), compound-induced degradation” near -1.1, cut for the highest 2% near 3.2. The entries come from a sample that favours the highest values as a whole.

Biological target: T1, CRBN, Q96SW2
T1 chain: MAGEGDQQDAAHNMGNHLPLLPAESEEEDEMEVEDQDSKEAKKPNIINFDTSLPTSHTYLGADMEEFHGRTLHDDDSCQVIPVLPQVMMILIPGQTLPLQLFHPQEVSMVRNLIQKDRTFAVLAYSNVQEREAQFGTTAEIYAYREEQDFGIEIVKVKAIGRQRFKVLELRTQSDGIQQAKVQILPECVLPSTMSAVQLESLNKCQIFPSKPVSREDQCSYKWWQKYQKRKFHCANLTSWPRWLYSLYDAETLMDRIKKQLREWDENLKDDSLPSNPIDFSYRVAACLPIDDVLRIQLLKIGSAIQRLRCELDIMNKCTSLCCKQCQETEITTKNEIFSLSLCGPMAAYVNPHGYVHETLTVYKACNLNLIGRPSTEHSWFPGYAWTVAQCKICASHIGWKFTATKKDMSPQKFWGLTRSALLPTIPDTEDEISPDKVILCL
Experiment: log2 fold change of degron read counts, EGFP-low vs EGFP+ sorted cells (limma voom), compound-induced degradation; higher = more compound-induced degradation of the degron-EGFP fusion; degrons are variants of IKZF1/3 zinc finger 2; compound dose not given here
Settings: Jurkat, 18 h

[1] = compound: compound 19 (5-tert-butyl-thalidomide)
[2] = compound: compound 22 (5-morpholino-thalidomide)
[3] = compound: compound 33 (diphenyl IMiD analogue)
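Further: pooled lentiviral library of zinc finger degron-EGFP fusions in mCherry-positive Jurkat cells, FACS-sorted after compound exposure, with degron abundance counted by next-generation sequencing.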

Sequence | log2 fold change of degron read counts [1] | log2 fold change of degron read counts [2] | log2 fold change of degron read counts [3] | log2 fold change of degron read counts (compound: thalidomide)
FYCEICGRDFTQKGNLLRHIKL [46F_47Y_49E_50I_52G_53R_54D_55F_67L_, Q9UKT9] | -2.29 | -2.76 | -1.95 | -2.67
FQCDQCGAQFTQKGNLLRHIKL [46F_47Q_49D_50Q_52G_53A_54Q_55F_67L_, Q9UKT9] | -2.81 | -1.76 | -1.35 | 0.414
FFCEICGHMFTQKGNLLRHIKL [46F_47F_49E_50I_52G_53H_54M_55F_67L_, Q9UKT9] | -1.68 | -2.18 | -1.72 | -2.01
FECNQCGAYFTQKGNLLRHIKL [46F_47E_49N_50Q_52G_53A_54Y_55F_67L_, Q9UKT9] | -2.64 | -2.84 | -1.48 | -1.4
FMCEICGHVFTQKGNLLRHIKL [46F_47M_49E_50I_52G_53H_54V_55F_67L_, Q9UKT9] | -2.94 | -3.04 | -2.18 | -2.54
FKCNICGAWFTQKGNLLRHIKL [46F_47K_49N_50I_52G_53A_54W_55F_67L_, Q9UKT9] | -1.98 | -2.92 | -2.11 | -1.78
FYCPICGAKFTQKGNLLRHIKL [46F_47Y_49P_50I_52G_53A_54K_55F_67L_, Q9UKT9] | 2.61 | 3.07 | 1.08 | 0.503
FCCPICGADFTQKGNLLRHIKL [46F_47C_49P_50I_52G_53A_54D_55F_67L_, Q9UKT9] | 1.61 | 1.1 | 1.77 | 1.6
FCCPICGAPFTQKGNLLRHIKL [46F_47C_49P_50I_52G_53A_54P_55F_67L_, Q9UKT9] | 3.65 | 3.16 | 2.16 | 2.67
FCCNICGAPFTQKGNLLRHIKL [46F_47C_49N_50I_52G_53A_54P_55F_67L_, Q9UKT9] | 3.01 | 2.73 | 1.32 | 1.86
FYCPICGAPFTQKGNLLRHIKL [46F_47Y_49P_50I_52G_53A_54P_55F_67L_, Q9UKT9] | 3.63 | 3.27 | 2.84 | 2.2
FDCPICGAPFTQKGNLLRHIKL [46F_47D_49P_50I_52G_53A_54P_55F_67L_, Q9UKT9] | 2.88 | 1.73 | 1.54 | 2.15
FYCPICGADFTQKGNLLRHIKL [46F_47Y_49P_50I_52G_53A_54D_55F_67L_, Q9UKT9] | 1.73 | 1.44 | 1.25 | -0.522
FLCPICGAPFTQKGNLLRHIKL [46F_47L_49P_50I_52G_53A_54P_55F_67L_, Q9UKT9] | 2.02 | 2.98 | 2.65 | 3.18
FVCPICGAPFTQKGNLLRHIKL [46F_47V_49P_50I_52G_53A_54P_55F_67L_, Q9UKT9] | 2.4 | 3.68 | 2.3 | 3.49
FCCDICGAMFTQKGNLLRHIKL [46F_47C_49D_50I_52G_53A_54M_55F_67L_, Q9UKT9] | 0.674 | 0.00358 | 0.721 | -0.808
FWCNVCGACFTQKGNLLRHIKL [46F_47W_49N_50V_52G_53A_54C_55F_67L_, Q9UKT9] | 1.84 | 2.89 | 1.57 | -0.431
FYCNQCGHAFTQKGNLLRHIKL [46F_47Y_49N_50Q_52G_53H_54A_55F_67L_, Q9UKT9] | -2.34 | -2.37 | -2.98 | -2.66
FLCDICGASFTQKGNLLRHIKL [46F_47L_49D_50I_52G_53A_54S_55F_67L_, Q9UKT9] | 0.329 | -1.41 | 0.103 | -0.525
FNCDICGAEFTQKGNLLRHIKL [46F_47N_49D_50I_52G_53A_54E_55F_67L_, Q9UKT9] | 0.228 | -1.87 | -2.21 | -2.45
FECEICGHGFTQKGNLLRHIKL [46F_47E_49E_50I_52G_53H_54G_55F_67L_, Q9UKT9] | -3.39 | -3.7 | -2.59 | -2.45
FTCEICGRLFTQKGNLLRHIKL [46F_47T_49E_50I_52G_53R_54L_55F_67L_, Q9UKT9] | -2.87 | -2.3 | -0.938 | -0.343
LWCNQCGFPCTQKGNLLRHIKL [46L_47W_49N_50Q_52G_53F_54P_55C_67L_, Q9UKT9] | -0.74 | -1.09 | -1.33 | -1.27
FYCPQCGAWFTQKGNLLRHIKL [46F_47Y_49P_50Q_52G_53A_54W_55F_67L_, Q9UKT9] | -0.595 | -1.07 | -0.405 | -1.33
FECNVCGAHFTQKGNLLRHIKL [46F_47E_49N_50V_52G_53A_54H_55F_67L_, Q9UKT9] | -2.58 | -2.72 | -0.566 | -0.594
FLCDVCGACFTQKGNLLRHIKL [46F_47L_49D_50V_52G_53A_54C_55F_67L_, Q9UKT9] | -1.03 | -2.05 | 0.211 | -0.875
FWCPICGREFTQKGNLLRHIKL [46F_47W_49P_50I_52G_53R_54E_55F_67L_, Q9UKT9] | 0.147 | -0.132 | 1.23 | -0.495
FLCPVCGAGFTQKGNLLRHIKL [46F_47L_49P_50V_52G_53A_54G_55F_67L_, Q9UKT9] | 1.38 | 0.0992 | 1.5 | 0.959
